Measured values as given in PubChem BioAssay AID624330 (Southern Research Specialized Biocontainment Screening …, 2012).
In all, about 340,000 compounds went through this assay and about 2,100 (0.62%) were called active.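 Rule for the calls: active = first-screen hits whose inhibition reached a set limit at any dose in the follow-up dose series; inconclusive = inhibition above the set first-screen limit but never retested; inactive = the rest.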 These entries were drawn from the full list. Potency and affinity values are given separately.

These compounds were tested against Rac GTPase-activating protein 1 (Homo sapiens) (UniProt Q9H0H5) (assay: MgcRacGAP GTPase-activating activity inhibitors, confirmation, biochemical, ADP Hunter fluorescence, primary and confirmatory (AID 624330;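 note: fluorescence reports GDP produced by GAP-driven GTP hydrolysis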)). Conditions: MgcRacGAP-stimulated Rac1 GTP hydrolysis, at 30 µM, hits give high values, GST-tagged Rac1 F28L mutant substrate.
Sequence of Rac GTPase-activating protein 1 (Homo sapiens) (Q9H0H5 whole entry, looked up): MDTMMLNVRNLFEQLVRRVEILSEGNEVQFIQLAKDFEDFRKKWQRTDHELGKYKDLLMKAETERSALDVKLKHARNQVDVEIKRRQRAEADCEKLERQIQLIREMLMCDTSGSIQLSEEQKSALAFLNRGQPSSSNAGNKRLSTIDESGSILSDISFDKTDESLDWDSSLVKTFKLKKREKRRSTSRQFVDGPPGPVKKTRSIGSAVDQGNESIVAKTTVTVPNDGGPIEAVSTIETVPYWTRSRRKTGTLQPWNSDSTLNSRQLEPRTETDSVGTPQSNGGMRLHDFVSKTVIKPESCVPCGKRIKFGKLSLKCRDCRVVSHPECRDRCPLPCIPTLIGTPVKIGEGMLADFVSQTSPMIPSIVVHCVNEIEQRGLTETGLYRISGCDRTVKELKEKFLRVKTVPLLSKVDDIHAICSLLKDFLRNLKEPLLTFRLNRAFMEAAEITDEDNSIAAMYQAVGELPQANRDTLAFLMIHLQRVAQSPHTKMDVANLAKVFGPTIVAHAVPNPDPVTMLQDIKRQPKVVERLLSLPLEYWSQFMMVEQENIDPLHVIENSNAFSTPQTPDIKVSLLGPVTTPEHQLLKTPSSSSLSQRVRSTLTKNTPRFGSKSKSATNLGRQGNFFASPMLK

inhibition, inactive:
CC(=NNC(=O)CSc1nc2ccccc2o1)c1ccco1 3.04%, CCn1c(SCC(=O)N/N=C/c2ccc(O)c(OC)c2)nc2ccccc21 12%, C/C(=N/NC(=O)CSc1nc2ccccc2n1C)c1ccco1 7.14%, C/C(=N\NC(=O)CSc1nc2ccccc2o1)c1cccc(O)c1 10.7%, COc1cc(/C=N/NC(=O)CSc2nc3ccccc3n2C)cc(OC)c1OC -9.37%, C/C(=N/NC(=O)CSc1nc2ccccc2n1C)c1ccncc1 8.72%, COc1ccccc1C(=O)NC(CCSC)C(=O)NCC(c1ccco1)N(C)C (stereo unspecified) 10.1%, O=C(O)c1ccc(N2CCS(=O)(=O)CC2)cc1 2.19%, CON(C)c1nc(NCC(C)C)nc(OCC#N)n1 -6.48%, CCn1c(=O)c2cc(C(=O)N3CCN(C)CC3)sc2c2ccccc21 7.75%, COc1ccc(NC(=O)CC2S/C(=N\c3nccs3)N(C)C2=O)cc1 (stereo unspecified) 13.7%, COc1cc2nncc(SC)c2cc1OC 8.55%, CCCn1c(SCC(=O)N(CC)c2c(N)n(Cc3ccccc3)c(=O)[nH]c2=O)nnc1-c1ccncc1 -0.81%, COc1ccc(OCCCC(=O)NCCc2ccc(OC)c(OC)c2)cc1 5.19%, O=C(CNCc1cccnc1)Nc1cc(C(F)(F)F)ccc1N1CCOCC1 28.2%, CCC(=O)Nc1cc(C(F)(F)F)ccc1N1CCOCC1 -1.84%, O=C(c1cc(Br)c[nH]1)N1CCSCC1 9.76%, COc1ccc(CN2CCN(C3CCOCC3)CC2CCO)c(C)c1C (stereo unspecified) 13%, COc1cc(C2=NOC(C(=O)N3CCOCC3)C2)cc(OC)c1OC (stereo unspecified) 7.04%, OCCN1CCN(CCCN2c3ccccc3Sc3ccc(C(F)(F)F)cc32)CC1 3.74%, OCCN1CCN(C(=S)Nc2cccc(C(F)(F)F)c2)CC1 24%, C[C@@H]1CN([C@@H](C)CO)C(=O)c2cc(Br)cnc2O[C@H]1CN(C)C(=O)CCN1CCCCC1 14.8%, O=[N+]([O-])c1cc(Cl)cc(/C=N/NC(=S)Nc2cc(S(=O)(=O)N3CCOCC3)ccc2Cl)c1O 10%, S=C(N/N=C/c1ccc(Cl)cc1)N1CCOCC1 0.9%, O=S(=O)(c1ccc(Cl)c(NC(=S)N/N=C/c2c(F)cccc2F)c1)N1CCOCC1 9.48%, Cc1ccc(/C=N/NC(=S)N2CCOCC2)cc1 4.05%, N#Cc1ccccc1NS(=O)(=O)c1cc2c3c(c1)CCC(=O)N3CCC2 -1.72%, COc1cc(NC(=O)CCN2CCN(CCO)CC2)cc(OC)c1 4.08%, OC(CNCC1COc2ccccc2O1)COc1ccccc1F (stereo unspecified) 8.38%, OC(CNCC1COc2ccccc2O1)COc1ccc(Cl)cc1 (stereo unspecified) 6.5%, Cc1ccc2nc(C)cc(C(=O)N3CCCC(CO)(Cc4ccccc4C)C3)c2c1 (stereo unspecified) 8.23%, CN(C)c1ccc(CCc2ccc(N)cc2)cc1 31.6%, CN(C)c1ccc(CN(C)C2CCCCC2)cc1 7.28%, COc1ccc(C(CCNCc2ccc(OC(C)C)cc2)c2ccccc2OC)cc1 (stereo unspecified) 7.13%, Cc1c(N2C(=O)/C(=C\c3ccccc3O)SC2=S)c(=O)n(-c2ccccc2)n1C 3.93%, CCc1ccc(N=C2NC(=O)/C(=C/c3cc(OC)c(O)c(OC)c3)S2)cc1 14.6%, Cc1c(N2C(=O)/C(=C/c3ccccc3)SC2=S)c(=O)n(-c2ccccc2)n1C 6.19%, COc1cc(/C=C2\SC(=Nc3ccc(O)cc3)NC2=O)cc(OC)c1O 27.1%, O=C1NC(=Nc2ccccc2)S/C1=C\c1ccccc1 3.51%, Cc1c(N=C2C(=O)Nc3ccccc32)c(=O)n(-c2ccccc2)n1C 1.01%, Cn1c(SCC(=O)NCc2cccs2)nnc1-c1ccncc1 5.96%, O=C(NCc1cc(C(F)(F)F)ccc1Cl)c1cccc2c1C(=O)c1ccc(N3CCCCC3)cc1S2(=O)=O 5.32%, COC(=O)C1CC2=C(CCCC2=O)NC1=O (stereo unspecified) 5.59%, COc1ccc(O)c(-c2cc(-c3cccc(Br)c3)n[nH]2)c1 10.7%, COc1ccc(NC(=O)C2CCN(C(=O)Cc3ccccc3)CC2)c(OC)c1 8.8%, C/C(=N\NS(C)(=O)=O)c1ccc(C)cc1 5.59%, Cc1cccc(C(=O)Nc2ccc(C(=O)N/N=C/c3ccco3)cc2)c1 1.6%, CN(Cc1ccc(Cl)cc1Cl)C(=O)C1CSC2(C)CCC(=O)N12 (stereo unspecified) 7.87%, O=S(=O)(/N=C(/Nc1nccs1)c1ccc(F)cc1)c1ccccc1 -7.34%, COc1cccc(OC)c1OCCCCCCN1CCN(C)CC1 4.56%, COc1cccc(OC)c1OCCN1CCCC1 -3.59%, Cc1cccc(C)c1OCCCN1CCOCC1 9.47%, COc1cccc(OC)c1OCCCCN1CCCCC1 19.4%, O=[N+]([O-])c1ccc(/C=N\N2CCN(Cc3ccccc3Cl)CC2)cc1 10%, CC(=O)N1c2ccc(S(=O)(=O)NCCC(=O)NC3CCC(C)CC3)cc2CC1C (stereo unspecified) 6.14%, O=C(CSCC(=O)OCC(=O)c1ccc(Br)cc1)Nc1ccc(Br)cc1 2.71%, C=CCn1c(C)cc(C(=O)COC(=O)CCc2cc(OC)c(OC)c(OC)c2)c1C 1.52%, COc1ccccc1NS(=O)(=O)c1ccc(C(=O)NCC(c2ccco2)N2CCCCC2)cc1 (stereo unspecified) -5.8%, Cc1cc(C)c(OCCN(C)Cc2ccccc2)c(Br)c1 9.5%, Cc1cc(C)c(C)c(OCCCCN(C)Cc2ccccc2)c1 26.2%, Cc1ccc(Cl)c(OCCCCN(C)Cc2ccccc2)c1 26.2%, Cc1ccc(C(C)C)c(OCCCN(C)Cc2ccccc2)c1 13%, COc1ccc(-c2c[n+]3c4n2CCCCC4=C(c2ccccc2)C3)cc1 8.53%, CCOC(=O)C1CCN(C(=O)CN2C(=O)c3cccnc3Oc3ccccc32)CC1 6.53%, COc1ccc(NC(=O)CCNS(=O)(=O)c2ccc3c(c2)CC(C)N3C(=O)C2CC2)cc1 (stereo unspecified) 8.6%, COc1ccc(-c2cc(C(=O)N(C)Cc3ccc(F)cc3)c3ccccc3n2)cc1OC 9.06%, CCSc1nnc([C@H](Cc2c[nH]c3ccccc23)NC(=O)OC(C)(C)C)o1 5.34%, Cc1ccc(NCCC(=O)c2cccs2)cc1Cl -0.47%, COc1ccc(NC(=O)CCC(=O)c2cccs2)cc1Cl 1.13%, O=C1CCNc2c(Cl)cc(Cl)cc21 -0.57%, Cc1ccc(OC(=O)C(F)(F)F)c2c1NCCC2 22.1%, COCc1[nH][nH]c(=O)c1C=Nc1ccc(Cl)cc1 8.52%, Cc1ccc(N(CC(=O)Nc2ccccc2-c2ccccc2)S(=O)(=O)c2ccccc2)cc1 1.42%, O=C1Nc2ccccc2/C1=N/N=C/c1cccc(O)c1 -0.92%, COc1ccc(O)c(/C=N/N=C2/C(=O)Nc3ccccc32)c1 10.2%, C#CCOCCOCCOCCNc1nc(N2CCN(C(=O)[C@H](Cc3ccc(O)cc3)n3cc([C@@H](N)C(C)CC)nn3)CC2)nc(N2CCN(C(=O)[C@H](Cc3cc4ccccc4[nH]3)n3cc([C@@H](N)C(C)CC)nn3)CC2)n1 (stereo partly specified) 7.82%, O=C(c1ccccc1)c1ccc2nc(-c3ccco3)c(-c3ccco3)nc2c1 25.8%, O=C(Nc1ccccc1)c1ccc2nc(-c3ccco3)c(-c3ccco3)nc2c1 14.3%, CCc1cccc(C)c1NC(=O)c1cccc(N(C)C)c1 23.8%, CCCCCCCCC1=NCCc2c1[nH]c1ccccc21 12.8%, Cc1cc(=O)[nH]c2cc(O)ccc12 5.17%, CCOCCc1nnc(NC(=O)Cc2c(F)cccc2Cl)s1 -4.41%, NC(=O)c1ncn([C@@H]2O[C@H](CNCc3ccccc3OCc3ccc(Cl)cc3Cl)[C@@H](O)[C@H]2O)n1 -6.96%, Cc1ccc(Nc2nc(N)c([N+](=O)[O-])c(NCc3ccco3)n2)cc1C 2.81%, COc1ccc(C(=O)CCNc2ccc3c(c2)OCCO3)cc1 38.5%, O=C(NCc1cccs1)Nc1ccc2c(c1)OCO2 -0.17%, Cc1ccc(S(=O)(=O)NCc2ccco2)cc1C 0.0567%, O=C(NCc1cccs1)c1ccc2c(c1)OCCO2 -0.21%, CCOc1ccc(Br)cc1CNc1ccc2c(c1)OCCO2 24.3%, O=C(Cc1ccccc1[N+](=O)[O-])Nc1ccc2c(c1)OCCO2 2.24%, O=C(O)CCNc1ccc2c(c1)OCCO2 19.4%, CCCn1c(=O)[nH]c(=O)c2c1nc(-c1ccc3c(c1)OCCO3)n2CCN1CCOCC1 10.3%, O=S(=O)(c1ccccc1)N(Cc1ccccn1)Cc1ccccn1 3.72%, C/C=C(\C)C(=O)OC(C)(C)[C@H]1Cc2cc3ccc(=O)oc3cc2O1 7.55%, CCC(c1nnc(SCC(=O)Nc2cc(Cl)ccc2C#N)n1C1CCCCC1)N(C)C (stereo unspecified) 5.01%, CCc1ccc(-c2cc(C(=O)O)c3ccccc3n2)s1 -3.07%
